Screening data (PubChem BioAssay)
This is a sample that favours compounds with a hit; in the whole collection about 1.5% have one here.
V-ATPase pH: regulators of yeast V-ATPase proton transport | S. cerevisiae, pHLuorin cytosolic pH fluorescence | response, % at 10 µM | 350,000 compounds, 0.37% hits | AID 504577; in the data active means response mostly above about 7.3%, no sharp cut-off; inactive means mostly below about 5.4%; further: actives read high
CRFR2-BP ag: CRF-BP/CRF-R2 complex agonism. activation, % at 13.2 µM. HEK293 CRF-R2/CRF-BP, calcium dye fluorescence (FLIPR); percent of saturating CRF peptide response. AID 588473. 350,000 compounds, 0.46% hits;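 active means activation of at least 50%, plus an integration ratio under a set limit after plate pattern correction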;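 further: plate controls were neutral control wells without compound for no effect and CRF at EC100 for full effect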
CRFBP-R2 block: blocks CRF-induced signaling of the CRF-BP/CRF-R2 complex | HEK293 CRF-R2/CRF-BP, CRF-induced calcium fluorescence | inhibition, % at 11.8 µM | 350,000 compounds, 0.59% hits | AID 588475;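 active means inhibition of the ligand-induced calcium signal above about 50% at the single tested concentration, limit read from the data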
NTR1 agonist: NTR1 (human) agonism | P30989 | NTR1-U2OS beta-arrestin-GFP spot imaging, agonist mode | activation, % at 20 µM | 330,000 compounds, 0.17% hits | AID 493036;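 active means activation at or above 40% of the spot to cytoplasm intensity ratio, with at least 20 cells analyzed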;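 further: 0% = DMSO without peptide and 100% = 100 nM NTR1 peptide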
Target sequence (P30989 whole entry, looked up): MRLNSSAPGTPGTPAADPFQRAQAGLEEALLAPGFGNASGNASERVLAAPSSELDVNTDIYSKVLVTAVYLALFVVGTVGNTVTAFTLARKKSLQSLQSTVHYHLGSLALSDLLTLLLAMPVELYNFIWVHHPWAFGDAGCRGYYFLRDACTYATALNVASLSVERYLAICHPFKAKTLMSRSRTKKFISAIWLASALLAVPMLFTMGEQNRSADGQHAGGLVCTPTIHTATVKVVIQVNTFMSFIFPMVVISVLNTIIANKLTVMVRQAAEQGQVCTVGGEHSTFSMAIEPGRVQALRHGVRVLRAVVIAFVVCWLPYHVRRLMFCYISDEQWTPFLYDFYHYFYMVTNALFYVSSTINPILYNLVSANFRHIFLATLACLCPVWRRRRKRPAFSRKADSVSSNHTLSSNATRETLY
An asterisk follows results filed as active; i = inactive; · = no result given.

SMILES	V-ATPase pH	CRFR2-BP ag	CRFBP-R2 block	NTR1 agonist
COc1ccccc1-c1nnc(Nc2nc3c(OC)cccc3s2)o1	-5	10	53*	-2
O=c1cc(-c2ccc(F)cc2)oc2ccccc12	0	-1	99*	-1
COc1ccc(S(=O)(=O)N2CCN(C(=O)CCNC(=O)c3ccccc3Cl)CC2)cc1	-2	4	-45	-2
O=[N+]([O-])c1ccc(N/N=C/c2sc(N3CCOCC3)nc2-c2ccccc2)c(S(=O)(=O)Nc2ccccc2Cl)c1	-4	67*	-39	·
N#Cc1cc(Cl)c(N2CCOCC2)cc1C#N	-1	0	3	2
COc1cccc2ccc(CC(O)(c3ccccc3)c3ccccc3)nc12	4	4	58*	·
CCC1CCCCN1CCCNC(=O)CNC(=O)c1nn(-c2ccc(OC)c(Cl)c2)c(=O)c2ccccc12 (stereo unspecified)	-2	-1	-5	-2
CCN(C[C@H]1N[C@@](C)(C(=O)OC)[C@H]2C(=O)N(C)C(=O)[C@@H]12)S(=O)(=O)c1ccc(F)cc1	2	4	-10	-1
COc1ccc(C2CC(c3ccccc3)=NN2C(=O)COC(=O)c2nc3nccc(C)n3n2)cc1 (stereo unspecified)	-1	0	-13	3
O=C(CCNC(=O)c1ccc(Br)cc1)NNC(=O)COc1ccccc1F	0	-1	-3	-1
CCNC(=S)NNC(=O)c1cccn(Cc2ccc(Cl)cc2Cl)c1=O	-3	61*	-87	0
Nc1nn2c(-c3ccccc3)cc(=O)[nH]c2c1N=Nc1ccc(O)cc1	0	97*	-105	1
OCC[C@H]1C[C@H](O)[C@@H](O)[C@@]2(CCc3ccccc3O2)O1	0	1	4	1
CC(C)OC(=O)CC(=O)c1sc2nc3c(cc2c1N)CN(C)CC3	·	103*	-72	0
COc1ccc(N2C(=O)c3cccc4cccc(c34)C2=O)cc1	1	85*	-89	2
CC(C)(C)OC[C@H](NC(=O)c1[nH]cnc1C(=O)Nc1ccccc1F)C(=O)OC(C)(C)C	0	-1	12	·
CCCN1C(=O)/C(=C/C=C2\N(CC)c3ccccc3C2(C)C)SC1=S	3	169*	-212	-3
O=C(Cc1ccccc1)NCC(=O)OC(c1ccccc1)c1ccccc1	0	-1	82*	2
Cc1ccc(-c2ccc(=O)n(Cc3cc(C)ccc3C)n2)cc1	2	5	123*	26
C=CCOc1ccc(/C=C/C(=O)OCC(=O)NCc2ccco2)cc1	-2	0	7	2
O=C(O)c1cccc2c1C(=O)N(Cc1ccccc1)C2	2	0	63*	-1
COC(=O)c1ccc(/C(O)=C(\C#N)c2nc3ccccc3s2)cc1	2	43	51*	-1
CC(/C=C1\SC(=S)N(NS(=O)(=O)c2ccccc2)C1=O)=C\c1ccccc1	1	-2	93*	0
CCOC(=O)C1=C(C)Nc2ccccc2N=C1NC(=O)c1cc(C)on1	7	-2	-3	-2
O=C(NCc1cc(C(F)(F)F)ccc1Cl)c1cccc2c1C(=O)c1ccc(N3CCC(Cc4ccccc4)CC3)cc1S2(=O)=O	2	73*	-27	2
SMILES	V-ATPase pH	CRFR2-BP ag	CRFBP-R2 block	NTR1 agonist
CC(C)(C)c1ccc(C(=O)N2CCC(C(=O)c3ccccc3)CC2)cc1	-5	-3	24	5
Oc1ccccc1C=NCCN1CCN(CCN=Cc2ccccc2O)C1c1ccccc1O (stereo unspecified)	0	-5	66*	·
Cc1nc(C(=O)NC2CCCCC2)sc1C1(C)CC(c2cccnc2)=NO1 (stereo unspecified)	·	·	·	1
OCCC1CCCCN1CC(O)COCc1ccc(Cl)cc1 (stereo unspecified)	-1	1	-4	-2
COc1ccc(OC)c(C(C[N+](=O)[O-])c2c(C)cc3ccccn23)c1 (stereo unspecified)	3	1	3	50*
CCc1ccc(Nc2n[n+](-c3ccccc3)c(-c3ccc(N(CC)CC)cc3)s2)cc1	-3	67*	-101	-8
COc1cc(/C=C2\C(=O)ON=C2c2ccccc2)cc(Cl)c1O	4	15	-18	10
N#CC(C#N)=C1C=C2C=C(N3CCCCCC3)CCC2CC1 (stereo unspecified)	234*	216*	-170	·
O=C(Nc1ccccc1N1CCCCC1)C1CCN(C(=O)c2ccc(Cl)cc2)CC1	6	3	100*	4
O=C(Cc1ccccc1)NNS(=O)(=O)c1ccccc1[N+](=O)[O-]	-2	-1	3	3
CC(C)NC(=O)N(C)C[C@@H]1Oc2c(NC(=O)C3CCOCC3)cccc2C(=O)N([C@@H](C)CO)C[C@H]1C	0	5	-16	-2
Cc1cc(C(=O)CN2C(=O)NC(C)(CC(C)C)C2=O)c(C)n1-c1ccc2c(c1)OCO2 (stereo unspecified)	-1	-3	80*	0
O=[N+]([O-])c1cccc(/C=N/NC2=NCCCCC2)c1	-2	-2	52*	-1
COC(=O)c1ccc(CN2C(=O)C(C)N(C(=O)c3c(F)cccc3F)c3ccccc32)cc1 (stereo unspecified)	0	-1	58*	2
O=C(NCc1ccccc1C(F)(F)F)c1cccc2c1C(=O)c1ccc(N3CCCCC3)cc1S2(=O)=O	-1	76*	-42	12
Cc1ccc(CN(C)C(=O)COc2ccc(S(=O)(=O)N3CCCC3)cc2[N+](=O)[O-])c(C)c1	-1	0	9	-1
COC(=O)c1ccc(C2C(C(=O)c3cc4ccccc4o3)=C(O)C(=O)N2CCCN(C)C)cc1 (stereo unspecified)	-1	0	114*	0
COc1ccc(-c2coc3cc(O[C@@H]4O[C@H](CO)[C@@H](O)[C@H](O)[C@H]4O)ccc3c2=O)cc1	9	1	15	-3
O=C(NCCOc1ccccc1)C1Nc2ccc(C(F)(F)F)cc2C2c3ccccc3CC12 (stereo unspecified)	2	2	-7	10
Fc1ccc(/C=C2\CCCC3=C2Nc2ncnn2C3c2ccc(F)cc2)cc1 (stereo unspecified)	6	10	-27	46*
Cc1ccccc1CSc1ccc(S(=O)(=O)N2CCCC2)cn1	-1	0	-7	1
CC(NC(=O)Cc1ccc(NC2=NC3CS(=O)(=O)CC3S2)cc1)c1ccccc1 (stereo unspecified)	4	-1	-14	-1
Cc1ccc([C@H]2C(C(=O)O)=CC[C@@H](c3ccc(C)cc3)N2S(=O)(=O)c2ccc(C)cc2)cc1	-1	-1	94*	1
O=C(COC(=O)c1ccncc1)Nc1cc(Cl)ccc1Cl	1	-4	52*	-1
CCOc1ccccc1N(CC(=O)Nc1cccnc1)S(C)(=O)=O	5	0	5	1
SMILES	V-ATPase pH	CRFR2-BP ag	CRFBP-R2 block	NTR1 agonist
CC(=O)Nc1ccc(/C=N\NC(=O)CNS(=O)(=O)c2ccc([N+](=O)[O-])cc2)cc1	-4	-1	-9	0
Cc1onc(-c2ccccc2)c1C(=O)NNC(=S)NC(=O)c1ccc(Cl)cc1Cl	-1	217*	-137	9
N#Cc1ccccc1CCN1C(=O)c2ccccc2C1=O	-1	0	-4	1
Cc1nn(CCc2nn[nH]n2)c2nc(-c3ccc(C4CCCCC4)cc3)cc(C(F)(F)F)c12	2	24	87*	38
Clc1ccc(-c2ccc(C=Nc3ccc(N4CCOCC4)cc3)o2)c(Cl)c1	4	210*	-330	3
CN(c1ccccc1)c1ccc(/C=C(\CCC(=O)O)c2nc3ccccc3s2)cc1[N+](=O)[O-]	1	-2	52*	6
